High-throughput results as filed in PubChem BioAssay.
APOBEC3A inh: APOBEC3A ssDNA deaminase inhibitors, primary screen, selectivity assay for APOBEC3G inhibitor project, biochemical, FAM/TAMRA oligo cleavage fluorescence; AID 493011, 2011; inhibition, % at 20 µM; 330,000 tested, 0.41% active; DNA dC->dU-editing enzyme APOBEC-3A (Homo sapiens), P31941; recombinant A3A, FAM/TAMRA ssDNA deamination fluorescence;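 active means at least 40% inhibition at 20 µM here, with at most 30% in a related deaminase screen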
NRP1-CendR mod: modulators of CendR peptide binding to NRP-1, primary screen, biochemical, fluorescence polarization, uHTS; 360,000 tested, 0.85% active; inhibition, % at 25 µM; AID 602438, 2012; FAM-RPARPAR peptide binding to NRP-1; Neuropilin-1 (Homo sapiens), O14786;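 active means inhibition or corrected inhibition above about 18%, plus a signal ratio from 0.5 to 1.5, limit read from the data, passing the limit was not always enough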
A3G deaminase: APOBEC3G DNA deaminase inhibitors, primary screen, biochemical, fluorescence, single-stranded DNA substrate, uHTS; DNA dC->dU-editing enzyme APOBEC-3G (Homo sapiens), Q9HC16; recombinant A3G, ssDNA deamination FAM/TAMRA fluorescence; inhibition, % at 20 µM; 330,000 tested, 0.28% active;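 active means inhibition of at least 40% at 20 µM, with no more than 30% in the related APOBEC3A deaminase screen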
ADAM17 inh: ADAM17 inhibitors, primary screen, biochemical, QFRET | AID 720648, 2013 | inhibition, % at 6.95 µM | 370,000 tested, 0.83% active | recombinant ADAM17, EDANS/DABCYL FRET peptide cleavage | Disintegrin and metalloproteinase domain-containing protein 17 (Homo sapiens), P78536;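 active means inhibition above the mean of compounds lying between control limits plus 3 SD, set per campaign, cut at about 8.5% in these data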
Target sequence (P78536 215-824 limits assumed): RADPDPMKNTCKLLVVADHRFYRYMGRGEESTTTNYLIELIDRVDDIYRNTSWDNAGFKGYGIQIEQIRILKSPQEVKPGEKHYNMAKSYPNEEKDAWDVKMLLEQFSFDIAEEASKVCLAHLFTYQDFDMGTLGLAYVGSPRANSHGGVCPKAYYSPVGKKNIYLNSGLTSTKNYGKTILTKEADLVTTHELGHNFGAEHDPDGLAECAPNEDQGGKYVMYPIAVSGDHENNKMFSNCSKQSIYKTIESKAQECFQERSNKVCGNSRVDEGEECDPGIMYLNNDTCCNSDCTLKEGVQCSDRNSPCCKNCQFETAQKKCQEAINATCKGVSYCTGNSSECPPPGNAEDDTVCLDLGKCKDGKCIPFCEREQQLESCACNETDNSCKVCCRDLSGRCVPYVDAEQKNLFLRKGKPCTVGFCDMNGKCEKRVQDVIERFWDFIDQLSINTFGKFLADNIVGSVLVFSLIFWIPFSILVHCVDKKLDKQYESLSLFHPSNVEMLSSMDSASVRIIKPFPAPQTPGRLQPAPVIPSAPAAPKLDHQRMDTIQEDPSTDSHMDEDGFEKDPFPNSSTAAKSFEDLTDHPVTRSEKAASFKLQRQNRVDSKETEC
ADAM10 inh: human ADAM10 inhibitors, primary screen, biochemical, QFRET, HTS; Disintegrin and metalloproteinase domain-containing protein 10 (Homo sapiens), O14672; recombinant ADAM10, EDANS/DABCYL FRET peptide cleavage, 3 h; inhibition, % at 7 µM; 370,000 tested, 0.62% active; AID 720582, 2013;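 active means inhibition above a per-campaign cutoff equal to the mean of compounds falling between control-based bounds plus 3 SD, cut at about 20% in these data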
Hits are given with their value. Only some compounds are listed: those with a hit (about 2.4% of all), similar ones and a draw of the others.

Results for C=C(C)C(=O)N1CC2(CC(c3cccc(NC(=O)/C=C\C=C/C)c3)=NO2)C[C@H]1C(N)=O (stereo not given in full) ?
APOBEC3A inh: inactive; NRP1-CendR mod: inactive; A3G deaminase: inactive; ADAM17 inh: inactive; ADAM10 inh: inactive

What do the screens show for `Cc1ccc(N(CCC(=O)O)S(=O)(=O)c2ccccc2)cc1`?
APOBEC3A inh: inactive; NRP1-CendR mod: inactive; A3G deaminase: inactive; ADAM17 inh: inactive; ADAM10 inh: inactive

Results for COc1ccc(Cn2nnnc2C(c2cccs2)N2CCN(c3ccccc3)CC2)cc1 (stereo not given) ?
APOBEC3A inh: inactive; NRP1-CendR mod: inactive; A3G deaminase: inactive; ADAM17 inh: inactive; ADAM10 inh: inactive

What do the screens show for `Cc1ccc(C(=O)COC(=O)CN2C(=O)C3C4CCC(C4)C3C2=O)cc1[N+](=O)[O-]` (stereo not given)?
APOBEC3A inh: inactive; NRP1-CendR mod: inactive; A3G deaminase: inactive; ADAM17 inh: inactive; ADAM10 inh: inactive

What do the screens show for `O=C(c1cn[nH]c1)N1CCc2c([nH]c3ccccc23)C1c1c(F)cccc1Cl` (stereo not given)?
APOBEC3A inh: inactive; NRP1-CendR mod: 40.5; A3G deaminase: inactive; ADAM17 inh: inactive; ADAM10 inh: inactive

What do the screens show for `COc1ccc(S(=O)(=O)N2CCCCC2)cc1NC(=O)CCNC(=O)c1ccco1`?
APOBEC3A inh: inactive; NRP1-CendR mod: inactive; A3G deaminase: inactive; ADAM17 inh: inactive; ADAM10 inh: inactive

What do the screens show for `CCCCN(Cc1ccccc1)c1ncnc2nc[nH]c12`?
APOBEC3A inh: inactive; NRP1-CendR mod: inactive; A3G deaminase: inactive

Results for Cc1cc(C)cc(NC2=NCC(=O)N2Cc2ccccc2)c1 ?
APOBEC3A inh: inactive; NRP1-CendR mod: 35.1; A3G deaminase: inactive; ADAM17 inh: inactive; ADAM10 inh: inactive

How did Cc1cccc(-c2cc(C(=O)Nc3c(C)n(C)n(-c4ccccc4)c3=O)c3ccccc3n2)c1 do in these assays?
APOBEC3A inh: inactive; NRP1-CendR mod: 33; A3G deaminase: inactive; ADAM17 inh: inactive; ADAM10 inh: inactive

Results for COc1ccc(CNc2n[nH]c(NCc3ccc(OC)c(OC)c3)n2)cc1OC ?
APOBEC3A inh: inactive; NRP1-CendR mod: 19.5; A3G deaminase: inactive; ADAM17 inh: inactive; ADAM10 inh: inactive

How did CSc1nc2ccccc2c(=O)n1C1CCOC(C)(C)C1 (stereo not given) do in these assays?
APOBEC3A inh: inactive; NRP1-CendR mod: 27.7; A3G deaminase: inactive; ADAM17 inh: inactive; ADAM10 inh: inactive

Results for CC(C)(C)NC(=O)C(c1c[nH]c2ccccc12)N(C(=O)Cn1nnc(-c2ccc(Cl)cc2)n1)c1ccccc1F (stereo not given) ?
APOBEC3A inh: inactive; NRP1-CendR mod: inactive; A3G deaminase: inactive; ADAM17 inh: inactive; ADAM10 inh: inactive

What do the screens show for `COC(=O)[C@H]1C[C@@]2(Oc3ccc(Br)cc3)c3ccccc3N(C(=O)OC(C)(C)C)[C@H]2N1C(=O)OC(C)(C)C`?
ADAM17 inh: inactive; ADAM10 inh: inactive

Results for Cc1ccc2nc(NC(=O)C3CCN(S(=O)(=O)c4cccs4)CC3)sc2c1 ?
APOBEC3A inh: inactive; NRP1-CendR mod: inactive; A3G deaminase: inactive; ADAM17 inh: inactive; ADAM10 inh: 21

Results for CCCCCCCCCCCCN1[C@@H](CC(C)=O)c2cc(F)ccc2S1(=O)=O ?
APOBEC3A inh: inactive; NRP1-CendR mod: inactive; A3G deaminase: inactive; ADAM17 inh: inactive; ADAM10 inh: inactive

How did C[C@H]1[C@H](NC(=O)c2cccc(C(F)(F)F)c2)CC[C@@]23CCCN2C(=O)CCC[C@@H]13 do in these assays?
ADAM17 inh: inactive; ADAM10 inh: inactive

How did Cc1nnc(NC(=O)c2ccccc2C(=O)O)s1 do in these assays?
APOBEC3A inh: inactive; NRP1-CendR mod: 34.8; A3G deaminase: inactive; ADAM17 inh: inactive; ADAM10 inh: inactive

Results for NCc1cc2c3c(c1)CCCN3CCC2 ?
APOBEC3A inh: inactive; NRP1-CendR mod: 40; A3G deaminase: inactive; ADAM17 inh: inactive; ADAM10 inh: inactive

How did CC1CCC2(CC1)CCN(CCCOC(=O)Nc1cccc(C(F)(F)F)c1)C2=O (stereo not given) do in these assays?
ADAM17 inh: inactive; ADAM10 inh: inactive

How did O=C(CN1CCCc2ccccc21)NCc1ccc(Cl)cc1 do in these assays?
ADAM17 inh: inactive; ADAM10 inh: inactive

How did O=C(Nc1cccc(Br)c1)c1ccc(CSc2ccccc2)cc1 do in these assays?
APOBEC3A inh: inactive; NRP1-CendR mod: 40; A3G deaminase: inactive; ADAM17 inh: inactive; ADAM10 inh: inactive

What do the screens show for `CCOC(=O)C1CCCN(CCC(=O)Nc2ccccc2C)C1` (stereo not given)?
APOBEC3A inh: inactive; NRP1-CendR mod: 23; A3G deaminase: inactive; ADAM17 inh: inactive; ADAM10 inh: inactive

What do the screens show for `COc1ccc(C2CC(=O)C(C=NCCO)=C(O)C2)cc1` (stereo not given)?
APOBEC3A inh: inactive; NRP1-CendR mod: inactive; A3G deaminase: inactive; ADAM17 inh: inactive; ADAM10 inh: inactive

Results for Cc1ccc(NC(=O)CSc2nnc(-c3ccc(S(=O)(=O)N4CCCC4)cc3)o2)cc1C ?
APOBEC3A inh: inactive; NRP1-CendR mod: 26; A3G deaminase: inactive; ADAM17 inh: inactive; ADAM10 inh: inactive

Results for COc1ccc(CN(C(=O)Cc2c[nH]c3ccccc23)C(C(=O)NC2CCCCC2)c2ccc(C)o2)cc1 (stereo not given) ?
APOBEC3A inh: inactive; NRP1-CendR mod: inactive; A3G deaminase: inactive; ADAM17 inh: 12.3; ADAM10 inh: 25.5

What do the screens show for `CN1C(=O)c2oc3ccccc3c(=O)c2C1c1ccccn1` (stereo not given)?
APOBEC3A inh: inactive; NRP1-CendR mod: 33; A3G deaminase: inactive; ADAM17 inh: inactive; ADAM10 inh: inactive

What do the screens show for `O=C(O)c1cc([N+](=O)[O-])ccc1N1CCCCC1`?
APOBEC3A inh: inactive; NRP1-CendR mod: inactive; A3G deaminase: inactive; ADAM17 inh: inactive; ADAM10 inh: inactive

What do the screens show for `O=C(NCCN1CCC(Cc2ccccc2)CC1)C1CCCN(S(=O)(=O)c2ccccc2[N+](=O)[O-])C1` (stereo not given)?
ADAM17 inh: inactive; ADAM10 inh: inactive

How did Cc1ccc2nccc(C(=O)N3CCCC(Nc4ccc(F)cc4)C3)c2c1 (stereo not given) do in these assays?
APOBEC3A inh: inactive; NRP1-CendR mod: 22; A3G deaminase: inactive; ADAM17 inh: inactive; ADAM10 inh: inactive

Results for Cc1ccc(F)c(S(=O)(=O)NC(=O)C2(C)CCN2C(=O)c2ccc(C3CCCCC3)cc2)c1 (stereo not given) ?
NRP1-CendR mod: 26.5; ADAM17 inh: inactive; ADAM10 inh: inactive

Results for C=CCN1C(=O)/C(=C2/Sc3ccccc3N2CC)SC1=S ?
APOBEC3A inh: inactive; NRP1-CendR mod: 77.2; A3G deaminase: inactive; ADAM17 inh: inactive; ADAM10 inh: inactive
